From PubChem BioAssay (NCATS)
Inconclusive results are not listed. Entries that show only a call come without a potency. The source holds several records for some structures; these can differ, active in one and inactive in another. Active and inactive are the calls of the source. The call rests on the fitted dose curve; in most records, active means well fitted curve in the direction sought with a large enough effect; inconclusive means small, poorly fitted or top-dose-only effect, or another doubt; inactive means no such curve, though single readings can be large; an effect the other way counts as inactive or inconclusive.

How the values were obtained:
MCC-13 = test: qHTS assay to identify novel small-molecules to repurpose for Merkel cell carcinoma treatment (AID 1296009); conditions: MCC and control cell lines, CellTiter-Glo viability, 72 h; series mostly up to 46 µM; further: nearly all actives have a fitted effect of over 60% in size; further: potency means the concentration at half of the fitted maximal effect
Method in brief: (§1)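 72 hr, 37 degree celsius; NPC 8-pt / MIPE 11-pt dose response; compound pinned in DMSO; CellTiter-Glo, 10 min RT, luminescence; normalized to no-cell and DMSO controls.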

MCC-26 = test: as above; conditions: MCC and control cell lines, CellTiter-Glo viability, 72 h; series mostly up to 46 µM
Method in brief: as §1

MKL-1 = test: as above; conditions: MCC and control cell lines, CellTiter-Glo viability, 72 h; series mostly up to 46 µM
Method in brief: as §1

MKL-2 = test: as above; conditions: MCC and control cell lines, CellTiter-Glo viability, 72 h; series mostly up to 46 µM
Method in brief: as §1

NIH3T3 = test: as above; conditions: MCC and control cell lines, CellTiter-Glo viability, 72 h; at 44.8 µM (top of the series) unless noted
Method in brief: as §1

UISO = test: as above; conditions: MCC and control cell lines, CellTiter-Glo viability, 72 h; series mostly up to 46 µM
Method in brief: as §1

WaGa = test: as above; conditions: MCC and control cell lines, CellTiter-Glo viability, 72 h; series mostly up to 46 µM
Method in brief: as §1

C33A = test: Primary qHTS to identify gynecologic anti-cancer compounds using libraries of approved drugs and bioactive compounds (AID 1345084); conditions: Gynecologic cancer cell panel viability, ATPlite luminescence, 48 h; series mostly up to 57.5 µM; further: nearly all actives have a fitted effect of over 55% in size
Method in brief: (§2)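 48 h compound exposure at 37 C, 5% CO2; five-point qHTS. ATPlite luminescence readout of cell ATP.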

CAOV3 = test: as above; conditions: Gynecologic cancer cell panel viability, ATPlite luminescence, 48 h; series mostly up to 57.5 µM
Method in brief: as §2

CASKI = test: as above; conditions: Gynecologic cancer cell panel viability, ATPlite luminescence, 48 h; series mostly up to 57.5 µM
Method in brief: as §2

Structure (SMILES) | Potency (MCC-13) | Potency (MCC-26) | Potency (MKL-1) | Potency (MKL-2) | outcome (NIH3T3) | Potency (UISO) | Potency (WaGa) | Potency (C33A) | Potency (CAOV3) | Potency (CASKI)
CC1OC(C)OC(C)O1 (stereo not given) | inactive | inactive | inactive | inactive | inactive | inactive | inactive | inactive | inactive | inactive
CCCC(C)(COC(N)=O)COC(=O)NC(C)C (stereo not given) | inactive | inactive | inactive | inactive | inactive | inactive | inactive | inactive | inactive | inactive
Clc1cccc(N2CCNCC2)c1 | inactive | inactive | inactive | inactive | inactive | inactive | inactive | inactive | inactive | inactive
Oc1cccc2cccnc12 | inactive | 21.7 µM (active) and inactive | 12.2 µM (active) and inactive | 4.86 µM (active) and inactive | – | 10.9 µM (active) and inactive | 38.6 µM (active) and inactive | inactive | inactive | inactive
NCCc1cc(O)c(O)cc1O | inactive | inactive | inactive | inactive | inactive | inactive | inactive | inactive | inactive | inactive
O=C1CC[C@@]2(O)[C@H]3Cc4ccc(O)c5c4[C@@]2(CCN3CC2CC2)[C@H]1O5 | inactive | inactive | inactive | inactive | inactive | inactive | inactive | inactive | inactive | inactive
Cc1cc(SCc2sc(-c3ccc(C(F)(F)F)c(F)c3)nc2C)ccc1OCC(=O)O | inactive | inactive | inactive | inactive | inactive | inactive | inactive | inactive | inactive | inactive
C#CCN(C)[C@H](C)Cc1ccccc1 | inactive | inactive | inactive | inactive | inactive | inactive | inactive | inactive | inactive | inactive
N[C@@H]1C[C@H]1c1ccccc1 | inactive | inactive | inactive | inactive | – | inactive | inactive | inactive | inactive | –
O=C(O)c1ccc2[nH]cc(CCCCN3CC=C(c4ccccc4)CC3)c2c1 | inactive | inactive | inactive | inactive | inactive | inactive | inactive | inactive | inactive | inactive
COc1ccc(C(=O)c2c(C)n(CCN3CCOCC3)c3ccccc23)cc1 | inactive | inactive | inactive | inactive | inactive | inactive | inactive | inactive | – | inactive
Cc1cccc(C)c1NC1=NCCCS1 | inactive | inactive | inactive | inactive | – | inactive | inactive | inactive | inactive | inactive
CC[N+](CC)(CC)CC | inactive | inactive | inactive | inactive | inactive | inactive | inactive | inactive | inactive | inactive
CN1C(=S)CN=C(c2ccccc2)c2cc(Cl)ccc21 | inactive | inactive | inactive | inactive | inactive | inactive | inactive | inactive | inactive | inactive
O=C(NC(O)C(Cl)(Cl)Cl)NC(O)C(Cl)(Cl)Cl (stereo not given) | inactive | inactive | inactive | inactive | inactive | inactive | inactive | inactive | inactive | inactive
CCN(CC)CCOC(=O)C(O)(c1ccccc1)c1ccccc1 | inactive | inactive | inactive | inactive | inactive | inactive | inactive | inactive | inactive | inactive
FC(F)(F)c1cccc(C2=CCN(CCc3ccc4ccccc4c3)CC2)c1 | inactive | inactive | inactive | inactive | inactive | inactive | inactive | inactive | inactive | inactive
CN(C)CCN(C)CCc1ccc(Cl)c(Cl)c1 | inactive | inactive | inactive | inactive | – | inactive | inactive | – | – | –
O=C1NCN(c2ccccc2)C12CCN(CC1COc3ccccc3O1)CC2 (stereo not given) | inactive | inactive | inactive | inactive | – | inactive | inactive | inactive | inactive | inactive
CCC(COC(=O)c1cc(OC)c(OC)c(OC)c1)(c1ccccc1)N(C)C (stereo not given) | inactive | inactive | inactive | inactive | inactive | inactive | inactive | inactive | inactive | inactive
COC1(CS(=O)c2ccccc2)CCN(CCc2c[nH]c3ccc(F)cc23)CC1 (stereo not given) | inactive | inactive | inactive | inactive | – | inactive | inactive | – | – | –
C#CCOC(C(=O)OCCN(C)C)(c1ccccc1)c1ccccc1 | inactive | inactive | inactive | inactive | inactive | inactive | inactive | inactive | inactive | inactive
Oc1ccccc1-c1ccccc1 | inactive | inactive | inactive | inactive | inactive | inactive | inactive | inactive | inactive | inactive

Structure (SMILES) | Potency (MCC-13) | Potency (MCC-26) | Potency (MKL-1) | Potency (MKL-2) | outcome (NIH3T3) | Potency (UISO) | Potency (WaGa) | Potency (C33A) | Potency (CAOV3) | Potency (CASKI)
CC(C)NCC(O)c1ccccc1Cl (stereo not given) | inactive | inactive | inactive | inactive | – | inactive | inactive | inactive | inactive | inactive
CC[N+]1(C)CCCC(OC(=O)C(O)(c2ccccc2)c2ccccc2)C1 (stereo not given) | inactive | inactive | inactive | inactive | inactive | inactive | inactive | inactive | inactive | inactive
O=c1oc2ccccc2c(O)c1C(CC(O)c1ccc(-c2ccc(Br)cc2)cc1)c1ccccc1 (stereo not given) | inactive | inactive | inactive | inactive | – | inactive | inactive | inactive | inactive | inactive
COc1ccccc1N1CCNCC1 | inactive | inactive | inactive | inactive | – | inactive | inactive | inactive | inactive | inactive
O=c1[nH]c2ccccc2n1CCCN1CCC(n2c(=O)[nH]c3cc(Cl)ccc32)CC1 | inactive | inactive | inactive | inactive | inactive | inactive | inactive | inactive | inactive | inactive
CC(=O)[C@H]1CC[C@H]2[C@@H]3CC[C@H]4C[C@](C)(O)CC[C@]4(C)[C@H]3CC[C@]12C | inactive | inactive | inactive | inactive | inactive | inactive | inactive | inactive | inactive | inactive
CCCC1CCCCN1 (stereo not given) | inactive | inactive | inactive | inactive | inactive | inactive | inactive | inactive | inactive | inactive
C=CCN1CC[C@]23c4c5ccc(O)c4O[C@H]2C(=O)CC[C@@]3(O)[C@H]1C5 | inactive | inactive | inactive | inactive | – | inactive | inactive | inactive | inactive | inactive
Cc1cccc(C)c1NC(=O)CN1CCCC1=O | inactive | inactive | inactive | inactive | – | inactive | inactive | inactive | inactive | inactive
NP(N)(=O)NC(=O)c1ccc(F)cc1 | inactive | inactive | inactive | inactive | – | inactive | inactive | inactive | inactive | inactive
CC(C)(C)NCC(O)c1cc(Cl)c(N)c(Cl)c1 (stereo not given) | inactive | inactive | inactive | inactive | inactive | inactive | inactive | inactive | inactive | inactive
CN(C)CCc1ccc(O)cc1 | inactive | inactive | inactive | inactive | – | inactive | inactive | inactive | inactive | inactive
CCOP(=S)(OCC)Oc1cc(C)nc(C(C)C)n1 | inactive | inactive | inactive | inactive | – | inactive | inactive | inactive | inactive | inactive
Cc1ccc(S(=O)(=O)N[C@@H](CCCCN)C(=O)CCl)cc1 | inactive | – | inactive | inactive | inactive | inactive | inactive | inactive | inactive | inactive
C=C1CC[C@@]2(O)[C@H]3Cc4ccc(O)c5c4[C@@]2(CCN3CC2CC2)[C@H]1O5 | inactive | – | inactive | inactive | inactive | inactive | inactive | inactive | inactive | inactive
Cc1ccc2c(c1)C1CN(C)CCC1N2 (stereo not given) | inactive | – | inactive | inactive | inactive [at 17.4 µM] | inactive | inactive | inactive | inactive | inactive
CC[C@@H](CO)NC(=O)[C@@H]1C=C2c3cccc4c3c(cn4C)C[C@H]2N(C)C1 | inactive | inactive | 21.1 µM (active) | – | – | – | – | inactive | inactive | inactive
C=C1C[C@@H]2[C@H](CC[C@]3(C)C(=O)CC[C@@H]23)[C@@]2(C)C=CC(=O)C=C12 | inactive | inactive | – | 13.3 µM (active) | – | inactive | – | inactive | – | inactive
OCCOc1ccccc1 | inactive | inactive | inactive | inactive | – | inactive | inactive | inactive | inactive | inactive
CNCC(O)c1ccc(O)cc1 (stereo not given) | inactive | – | inactive | inactive | inactive | inactive | inactive | inactive | inactive | inactive
N#CC(C#N)=Cc1ccc(O)c(O)c1 | inactive | inactive | 7.5 µM (active) | – | – | – | 13.3 µM (active) | inactive | inactive | inactive
CCC(=O)C(CC(C)N(C)C)(c1ccccc1)c1ccccc1 (stereo not given) | inactive | inactive | – | – | – | – | – | inactive | – | –
